Activity calls are given as the source filed them.
Assays:
[1] = system: Wnt5a (protein binding on small-molecule microarray); assay: Wnt5a binders on small-molecule microarray, primary screen, biophysical, 635/667 nm fluorescence (AID 1142); settings: 635 nm fluorescence, higher = more signal;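 note: fluorescence read at 667 nm with signal to noise per printed feature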
[2] = cell viability in Huh7 cells, primary screen, cytotoxicity control for HCV replication inhibitor project, CellTiter-Glo luminescence, basal, 48 h (AID 1143); settings: Huh7 HCV replicon, higher = more signal, called active from +8 up or from −8 down;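 note: Huh7 hepatoma cells carrying a hepatitis C replication reporter with no stimulus; test concentration not given here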
[3] = CREB reporter modulators without forskolin, primary screen, cell-based, PC12, CRE-LacZ reporter, unstimulated (AID 1145); settings: no forskolin, luminescence, 4.5 h, higher = more signal, called active from +8 up or from −8 down
[4] = CREB reporter modulators under forskolin, primary screen, cell-based, PC12, CRE-LacZ reporter, forskolin-stimulated (AID 1146); settings: luminescence, 4.5 h, higher = more signal, called active from +8 up or from −8 down;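 note: PC12 cells with 6xCRE LacZ reporter stimulated by forskolin 10 µM; beta-galactosidase reporter signal reflecting CREB driven transcription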
[5] = molecular target: Streptavidin (Streptomyces avidinii) (UniProt P22629); assay: streptavidin binders on small-molecule microarray, primary screen, artefact control for SMM compound annotation, biophysical, 635/667 nm fluorescence (AID 1147); settings: streptavidin binding, higher = more signal;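 note: signal reflects streptavidin binding to arrayed compounds as a control protein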
Chain of Streptavidin (Streptomyces avidinii) (P22629 whole entry, looked up): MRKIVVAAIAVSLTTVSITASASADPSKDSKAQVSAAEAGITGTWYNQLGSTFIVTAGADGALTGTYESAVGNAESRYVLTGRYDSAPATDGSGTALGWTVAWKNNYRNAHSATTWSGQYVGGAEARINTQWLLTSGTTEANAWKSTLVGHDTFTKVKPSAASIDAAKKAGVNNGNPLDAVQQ

[6] = small-molecule binders of probe aInhba, primary screen, biochemical, small-molecule microarray, 635/667 nm fluorescence (AID 1148); settings: higher = more signal;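 note: score merges 667nm spot fluorescence with signal-to-noise for antibody binding to printed compounds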
[7] = molecular target: Torsin-1A (Homo sapiens) (UniProt O14656); assay: torsin A binders from cell lysate, primary screen, small-molecule microarray, wild-type, 635/667 nm (AID 1149); settings: COS7 hTOR1A-WT lysate, 635 nm fluorescence, higher = more signal
Chain of Torsin-1A (Homo sapiens) (O14656 whole entry, looked up): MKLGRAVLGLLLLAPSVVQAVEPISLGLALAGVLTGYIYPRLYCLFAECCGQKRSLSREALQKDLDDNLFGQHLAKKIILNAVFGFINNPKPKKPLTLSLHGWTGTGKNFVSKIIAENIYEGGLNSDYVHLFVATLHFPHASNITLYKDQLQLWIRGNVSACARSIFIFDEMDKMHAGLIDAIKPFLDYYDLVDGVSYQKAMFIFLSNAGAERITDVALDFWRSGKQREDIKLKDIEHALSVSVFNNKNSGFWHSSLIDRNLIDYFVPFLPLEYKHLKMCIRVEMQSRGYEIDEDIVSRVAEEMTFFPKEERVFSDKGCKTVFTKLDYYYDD

[8] = molecular target: Torsin-1A (Homo sapiens) (UniProt O14656); assay: small-molecule binders of mutant TOR1A in lysate, primary screen, cell lysate, small-molecule microarray, COS7 lysate, 635/667 nm fluorescence (AID 1150); settings: COS7 hTOR1A mutant lysate, 635 nm fluorescence, higher = more signal;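 note: score pools 667 nm emission and signal to noise measuring lysate protein binding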
[9] = system: Sonic hedgehog protein (Shh); assay: small-molecule binders of Shh protein, primary screen, biochemical, small-molecule microarray, 635/667 nm fluorescence (AID 1151); settings: small-molecule microarray binding, 635 nm fluorescence; higher = more signal;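 note: Shh protein binding to compounds spotted on small-molecule microarray slides; score combines spot fluorescence intensity with signal-to-noise across triplicate slides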
[10] = E. coli DRC41 culture turbidity changes, primary screen, E. coli filamentation inducer project, strain DRC41, OD650, 48 h (AID 1152);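 note: E. coli MC1000 strain DRC41 lacking acrAB efflux pump and sulA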; settings: E. coli DRC41 (acrAB sulA), higher = more signal, called active from +8 up or from −8 down
[11] = small-molecule binders of probe aLefty1, primary screen, biochemical, small-molecule microarray, 635/667 nm fluorescence (AID 1153); settings: higher = more signal;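 note: score merges spot fluorescence with signal-to-noise ratio from the scanned slide images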
[12] = PSAC antagonists in infected red cells, primary screen, cell-based, P. falciparum Indochina, OD700, 1 h (AID 1154); settings: P. falciparum Indochina infected RBC osmotic lysis, higher = more signal, called active from +8 up or from −8 down
[13] = PSAC antagonists in infected red cells, primary screen, cell-based, P. falciparum Indochina, OD700, 2 h (AID 1155);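 note: lysis reports solute entry through the parasite surface anion channel PSAC; channel blockers reduce lysis of infected cells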; settings: P. falciparum Indochina infected erythrocytes, osmotic lysis OD700; higher = more signal, called active from +8 up or from −8 down
[14] = osmotic lysis modulators in infected erythrocytes, primary screen, PSAC antagonist project, cell-based, P. falciparum Indochina, OD700, 3 h (AID 1156); settings: higher = more signal, called active from +8 up or from −8 down
[15] = PSAC antagonists in infected red cells, primary screen, cell-based, P. falciparum Indochina, OD700, 18 h (AID 1157); settings: P. falciparum Indochina infected erythrocytes, osmotic lysis OD700, 18 h; higher = more signal, called active from +8 up or from −8 down
[16] = modulators of S6 phosphorylation in cells, primary screen, cell-based, A549, cytoblot, luminescence, serum-stimulated (AID 1158); settings: A549 phospho-S6 cytoblot, 5 h, higher = more signal;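 note: serum-stimulated A549 lung adenocarcinoma cells; signal is phosphorylated S6 detected by cytoblot immunostaining with HRP secondary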
[17] = molecular target: NADPH oxidase 2 (Homo sapiens) (UniProt P04839); assay: NOX2-dependent H2O2 signal modulators, primary screen, NOX inhibitor project, cell-based, HEK293-NOX2, PMA-stimulated, Amplex Red fluorescence (AID 1159); settings: 45 min, higher = more signal, called active from +8 up or from −8 down; note: test concentration not given here
Chain of NADPH oxidase 2 (Homo sapiens) (P04839 whole entry, looked up): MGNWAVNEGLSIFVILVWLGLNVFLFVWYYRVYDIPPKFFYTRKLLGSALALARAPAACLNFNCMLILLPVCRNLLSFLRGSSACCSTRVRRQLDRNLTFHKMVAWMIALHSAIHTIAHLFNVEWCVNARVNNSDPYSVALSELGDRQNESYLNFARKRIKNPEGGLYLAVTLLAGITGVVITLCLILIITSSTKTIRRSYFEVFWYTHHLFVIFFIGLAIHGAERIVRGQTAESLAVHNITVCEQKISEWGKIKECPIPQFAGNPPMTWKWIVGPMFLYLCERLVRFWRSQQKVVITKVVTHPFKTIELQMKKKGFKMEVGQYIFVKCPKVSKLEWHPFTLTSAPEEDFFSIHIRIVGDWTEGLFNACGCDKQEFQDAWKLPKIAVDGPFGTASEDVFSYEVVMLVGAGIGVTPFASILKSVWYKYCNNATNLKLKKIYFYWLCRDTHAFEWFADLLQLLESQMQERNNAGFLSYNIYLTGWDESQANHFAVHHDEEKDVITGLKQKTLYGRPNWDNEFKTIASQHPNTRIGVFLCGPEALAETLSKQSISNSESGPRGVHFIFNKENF

[18] = molecular target: NADPH oxidase 4 (Homo sapiens) (UniProt Q9NPH5); assay: NOX4-dependent H2O2 signal modulators, primary screen, NOX inhibitor project, cell-based, HEK293-NOX4, tetracycline-induced, Amplex Red fluorescence (AID 1160); settings: 45 min, higher = more signal, called active from +8 up or from −8 down
Chain of NADPH oxidase 4 (Homo sapiens) (Q9NPH5 whole entry, looked up): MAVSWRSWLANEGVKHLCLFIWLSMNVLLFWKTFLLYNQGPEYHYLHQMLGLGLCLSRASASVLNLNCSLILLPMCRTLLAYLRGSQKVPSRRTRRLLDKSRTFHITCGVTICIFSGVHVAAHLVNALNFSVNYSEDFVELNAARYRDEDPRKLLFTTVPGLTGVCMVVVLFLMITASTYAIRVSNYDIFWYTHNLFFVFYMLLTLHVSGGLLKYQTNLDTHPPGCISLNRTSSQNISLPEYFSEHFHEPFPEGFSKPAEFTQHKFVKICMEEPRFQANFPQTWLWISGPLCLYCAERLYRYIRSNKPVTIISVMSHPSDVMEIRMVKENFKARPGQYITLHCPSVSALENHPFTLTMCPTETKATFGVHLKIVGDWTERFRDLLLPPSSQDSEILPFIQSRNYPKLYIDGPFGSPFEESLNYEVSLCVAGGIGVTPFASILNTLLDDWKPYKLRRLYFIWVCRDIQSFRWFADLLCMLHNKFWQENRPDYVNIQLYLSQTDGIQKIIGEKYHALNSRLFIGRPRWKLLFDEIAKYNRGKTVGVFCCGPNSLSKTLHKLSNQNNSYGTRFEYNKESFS

[19] = molecular target: NADPH oxidase 5 (Homo sapiens) (UniProt Q96PH1); assay: NOX5-dependent H2O2 signal modulators, primary screen, NOX inhibitor project, cell-based, HEK293-NOX5, Amplex Red fluorescence (AID 1161); settings: HEK293-NOX5, ionomycin, 45 min, higher = more signal
Chain of NADPH oxidase 5 (Homo sapiens) (Q96PH1 whole entry, looked up): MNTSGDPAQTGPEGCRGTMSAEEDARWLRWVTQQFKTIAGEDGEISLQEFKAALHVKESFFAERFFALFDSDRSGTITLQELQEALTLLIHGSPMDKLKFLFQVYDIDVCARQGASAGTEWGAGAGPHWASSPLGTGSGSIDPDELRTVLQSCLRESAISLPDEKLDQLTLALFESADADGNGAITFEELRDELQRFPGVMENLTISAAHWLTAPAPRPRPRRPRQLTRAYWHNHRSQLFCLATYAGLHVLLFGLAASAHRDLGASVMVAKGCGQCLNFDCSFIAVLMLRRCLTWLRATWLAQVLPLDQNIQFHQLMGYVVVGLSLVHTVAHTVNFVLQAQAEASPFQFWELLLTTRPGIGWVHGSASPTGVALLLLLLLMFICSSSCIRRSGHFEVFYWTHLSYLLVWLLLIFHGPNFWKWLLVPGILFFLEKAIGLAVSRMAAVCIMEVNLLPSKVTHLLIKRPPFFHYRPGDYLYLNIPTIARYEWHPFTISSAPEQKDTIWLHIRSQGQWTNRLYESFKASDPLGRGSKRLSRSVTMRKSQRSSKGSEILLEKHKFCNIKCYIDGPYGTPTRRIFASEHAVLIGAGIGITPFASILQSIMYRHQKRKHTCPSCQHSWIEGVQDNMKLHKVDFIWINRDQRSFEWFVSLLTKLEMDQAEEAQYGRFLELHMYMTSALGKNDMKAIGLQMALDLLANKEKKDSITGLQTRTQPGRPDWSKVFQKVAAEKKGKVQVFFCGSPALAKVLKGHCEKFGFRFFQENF

[20] = A549 cell viability effects, profiling panel, calcein-AM fluorescence, 48 h, basal (AID 1162); settings: higher = more signal; note: test concentration not given here

## C=CCC(OC(C)=O)[C@@H]1[C@@H](N(Cc2cccc3ccccc23)C(=O)c2cccc3ccccc23)c2cc(OCCCO)ccc2N1C(=O)Cc1ccc(OC)cc1 (stereo not given in full)
[1]
  composite z-score: -0.0589
[2]
  z-score: -3.55 (inactive)
[3]
  z-score: 1.47 (inactive)
[4]
  z-score: -0.876 (inactive)
[5]
  composite z-score: 0.228
[6]
  composite z-score: -0.179
[7]
  composite z-score: -0.0507
[8]
  composite z-score: 0.274
[9]
  composite z-score: 0.234
[10]
  z-score: 2.86 (inactive)
[11]
  composite z-score: 0.0945
[12]
  z-score: 2.59 (inactive)
[13]
  z-score: -0.227 (inactive)
[14]
  z-score: -0.0889 (inactive)
[15]
  z-score: -0.618 (inactive)
[16]
  z-score: 1.5
[17]
  z-score: 0.295 (inactive)
[18]
  z-score: -0.783 (inactive)
[19]
  z-score: 1.46
[20]
  z-score: 0.725

## CCCCC(=C=CC[C@@H](O)c1ccc(OCCO)cc1)C[C@@H](O)c1cc(Cl)cc(Cl)c1O
[1]
  composite z-score: 0.145
[2]
  z-score: -2.71 (inactive)
[3]
  z-score: 14.3 (active)
[4]
  z-score: -2.04 (inactive)
[5]
  composite z-score: 0.414
[6]
  composite z-score: 0.0536
[7]
  composite z-score: -0.0726
[8]
  composite z-score: 1.01
[9]
  composite z-score: 0.184
[10]
  z-score: 1.55 (inactive)
[11]
  composite z-score: -0.147
[12]
  z-score: 20.3 (active)
[13]
  z-score: 4.24 (inactive)
[14]
  z-score: 1.41 (inactive)
[15]
  z-score: 0.159 (inactive)
[16]
  z-score: 0.903
[17]
  z-score: 0.444 (inactive)
[18]
  z-score: 0.55 (inactive)
[19]
  z-score: -1.14
[20]
  z-score: 2.24

## COC(=O)c1c2oc(c1C(=O)OC)C(=O)N[C@@H](C(C)C)Cn1nncc1C1(CCCCC1)NC(=O)N[C@H](CO)CC2
[1]
  composite z-score: -0.0906
[2]
  z-score: -0.475 (inactive)
[3]
  z-score: 1.44 (inactive)
[4]
  z-score: -0.575 (inactive)
[5]
  composite z-score: 0.235
[6]
  composite z-score: -0.195
[7]
  composite z-score: 0.217
[8]
  composite z-score: -0.422
[9]
  composite z-score: -0.0256
[10]
  z-score: 3.17 (inactive)
[11]
  composite z-score: -0.235
[12]
  z-score: 1.05 (inactive)
[13]
  z-score: 1.49 (inactive)
[14]
  z-score: 0.168 (inactive)
[15]
  z-score: 1.41 (inactive)
[16]
  z-score: 0.651
[17]
  z-score: 0.234 (inactive)
[18]
  z-score: 0.991 (inactive)
[19]
  z-score: -0.162
[20]
  z-score: 2.55

## O=C1O[C@H](c2ccccc2)[C@H](c2ccccc2)N2[C@H]1[C@@H](C(=O)Nc1nc3ccccc3s1)[C@]1(C(=O)Nc3ccc(C#CCCO)cc31)[C@H]2c1ccccc1OCCO
[1]
  composite z-score: 0.81
[2]
  z-score: -2.88 (inactive)
[3]
  z-score: 0.182 (inactive)
[4]
  z-score: -0.428 (inactive)
[5]
  composite z-score: 1.11
[6]
  composite z-score: 0.279
[7]
  composite z-score: 0.795
[8]
  composite z-score: 0.778
[9]
  composite z-score: 0.384
[10]
  z-score: 2.34 (inactive)
[11]
  composite z-score: 0.634
[12]
  z-score: 2.76 (inactive)
[13]
  z-score: 2.95 (inactive)
[14]
  z-score: 1.4 (inactive)
[15]
  z-score: 1.69 (inactive)
[16]
  z-score: 0.503
[17]
  z-score: 0.146 (inactive)
[18]
  z-score: 0.228 (inactive)
[19]
  z-score: 2.14
[20]
  z-score: -0.655

## C=CCNC(=O)[C@@H]1[C@H]2C(=O)O[C@H](c3ccccc3)[C@H](c3ccccc3)N2[C@H](c2ccc(O)cc2)[C@@]12C(=O)N(C(=O)OCCOC)c1ccc(C#Cc3ccc(OC)cc3)cc12
[1]
  composite z-score: 0.334
[2]
  z-score: -2.94 (inactive)
[3]
  z-score: -0.203 (inactive)
[4]
  z-score: 0.417 (inactive)
[5]
  composite z-score: 0.256
[6]
  composite z-score: 0.0627
[7]
  composite z-score: 0.808
[8]
  composite z-score: 0.54
[9]
  composite z-score: 1.06
[10]
  z-score: 1.58 (inactive)
[11]
  composite z-score: -0.0222
[12]
  z-score: 2.52 (inactive)
[13]
  z-score: 1.19 (inactive)
[14]
  z-score: -0.264 (inactive)
[15]
  z-score: 0.804 (inactive)
[16]
  z-score: -0.0456
[17]
  z-score: 0.957 (inactive)
[18]
  z-score: -0.276 (inactive)
[19]
  z-score: 1.9
[20]
  z-score: -0.413

## COc1ccc([Si](C)(C)[C@@H]2[C@@H](CCn3cc(CCO)nn3)O[C@]3(C(=O)N(Cc4ccc(N5C(=O)c6cccc7cccc5c67)cc4)c4ccccc43)[C@H]2C)cc1
[1]
  composite z-score: 0.0378
[2]
  z-score: -7.93 (inactive)
[3]
  z-score: 0.353 (inactive)
[4]
  z-score: -1.65 (inactive)
[5]
  composite z-score: 0.256
[6]
  composite z-score: -0.0529
[7]
  composite z-score: 0.815
[8]
  composite z-score: 0.609
[9]
  composite z-score: 0.907
[10]
  z-score: 1.93 (inactive)
[11]
  composite z-score: 0.457
[12]
  z-score: 6 (inactive)
[13]
  z-score: 0.758 (inactive)
[14]
  z-score: -1.06 (inactive)
[15]
  z-score: -1.22 (inactive)
[16]
  z-score: 2.29
[17]
  z-score: 2.23 (inactive)
[18]
  z-score: 1.62 (inactive)
[19]
  z-score: 1.42
[20]
  z-score: -1.32

## NC(=O)N1C(=O)C2C(C1=O)C1C=C(c3ccc(CO)cc3)C2C(C2CC2)N1Cc1cc2c(cc1Br)OCO2 (stereo not given)
[1]
  composite z-score: 0.0262
[2]
  z-score: -1.15 (inactive)
[3]
  z-score: 7.31 (inactive)
[4]
  z-score: -1.34 (inactive)
[5]
  composite z-score: 0.368
[6]
  composite z-score: 0.134
[7]
  composite z-score: 0.32
[8]
  composite z-score: 0.127
[9]
  composite z-score: 1.39
[10]
  z-score: 0.737 (inactive)
[11]
  composite z-score: 0.0671
[12]
  z-score: 14.4 (active)
[13]
  z-score: 0.537 (inactive)
[14]
  z-score: -0.429 (inactive)
[15]
  z-score: -1.43 (inactive)
[16]
  z-score: 0.215
[17]
  z-score: 2.92 (inactive)
[18]
  z-score: 1.48 (inactive)
[19]
  z-score: -0.201
[20]
  z-score: 0.485

Reference: PubChem BioAssay
